From PubChem BioAssay (EPA / NIEHS)
The source made the active and inactive calls. How the source made its calls: active means hit-call score of the fitted dose curve at least 0.9, where 1 is the maximum; inactive means score below 0.9.

assay: CEETOX_H295R_11DCORT_noMTC: CeeTox H295R High-throughput Steroidogenesis Assay for 11-Deoxycortisol (11DCORT), maximum tolerated concentration (MTC) filtered results only (AID 2283911); conditions: actives raise or lower the signal
Procedure, shortened: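 HPLC-MS/MS read-out of 11-deoxycortisol after MTBE extraction of H295R medium. Cells: forskolin 10 uM pre-stimulation 48 h, chemical 48 h, 0.1% DMSO final. Bidirectional fit vs DMSO baseline; no MTC filtering.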

Row | SMILES | outcome | AC50
1 | ClC(Cl)=C(Cl)C(Cl)=C(Cl)Cl | inactive | –
2 | CCC1(c2ccc(N)cc2)CCC(=O)NC1=O (stereo not given) | inactive | –
3 | c1cc[c]([Hg][c]2ccccc2)cc1 | – | 53.6 µM (active)
4 | Cn1sc(Cl)cc1=O | inactive | –
5 | O=C(OC1CCCCC1)c1ccccc1C(=O)OC1CCCCC1 | – | 2.24 µM (active)

assay: CEETOX_H295R_OHPREG_noMTC: CeeTox H295R High-throughput Steroidogenesis Assay for OH-Pregnenolone (OHPREG), maximum tolerated concentration (MTC) filtered results only (AID 2283912); conditions: actives raise or lower the signal
Procedure, shortened: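 Medium 17alpha-hydroxypregnenolone quantified by reverse-phase HPLC-MS/MS after 48 h chemical exposure of forskolin-prestimulated (10 uM, 48 h) H295R, 0.1% DMSO final. Fitting bidirectional relative to DMSO; no maximum-tolerated-concentration filtering applied.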

Row | SMILES | outcome | AC50
6 | ClC(Cl)=C(Cl)C(Cl)=C(Cl)Cl | inactive | –
7 | CCC1(c2ccc(N)cc2)CCC(=O)NC1=O (stereo not given) | inactive | –
8 | c1cc[c]([Hg][c]2ccccc2)cc1 | – | 27.1 µM (active)
9 | Cn1sc(Cl)cc1=O | inactive | –
10 | O=C(OC1CCCCC1)c1ccccc1C(=O)OC1CCCCC1 | – | 2.11 µM (active)
